Source: PubChem BioAssay
The list is not random: actives were taken first. Their share in the collection is about 2.6%.
PAD4 FP inh: inhibitors of human PAD4; Q9UM07; recombinant PAD4, RCA probe fluorescence polarization; inhibition, % at 6.36 µM; 0.41% of 330,000 active; AID 485272;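 active = percent inhibition above a cutoff equal to the mean of all tested compounds plus 3 SD, cut at about 15% in these data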;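 also: 0% = PAD4 with RCA probe and DMSO and 100% = probe without PAD4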
PRMT1 FP inh: blocks human protein arginine methyltransferase 1; AID 652257; recombinant PRMT1, activity-based probe fluorescence polarization; 1.3% of 370,000 active; inhibition, % at 2.79 µM; Q99873;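 active = inhibition above about 21% made by adding two undisclosed values, limit read from the data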
PME-1 primary: PME-1 (human) inhibition. Q9Y570. recombinant PME-1, FP-Rh probe fluorescence polarization. inhibition, % at 5.9 µM. 0.53% of 320,000 active. AID 2130;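 active = inhibition above the campaign mean of all compounds plus 3 SD, cut at about 26% in these data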;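 also: competitive labeling of PME-1 active site by serine hydrolase directed probe; 0% = PME-1 with DMSO and 100% = wells lacking PME-1 enzyme; inhibitors block probe labeling so polarization falls and inhibition rises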
Target sequence (Q9Y570 whole entry, looked up): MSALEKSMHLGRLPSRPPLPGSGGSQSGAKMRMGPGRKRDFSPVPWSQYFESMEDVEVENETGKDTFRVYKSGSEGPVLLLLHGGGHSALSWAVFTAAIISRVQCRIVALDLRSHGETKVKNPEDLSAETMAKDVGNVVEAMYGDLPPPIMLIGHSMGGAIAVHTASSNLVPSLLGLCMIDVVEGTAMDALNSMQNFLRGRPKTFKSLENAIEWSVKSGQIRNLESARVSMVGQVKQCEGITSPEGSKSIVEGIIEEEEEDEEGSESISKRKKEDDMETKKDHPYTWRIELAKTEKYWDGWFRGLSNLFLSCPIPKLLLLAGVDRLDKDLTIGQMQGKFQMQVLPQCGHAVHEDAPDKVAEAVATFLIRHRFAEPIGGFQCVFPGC
Fam108B inh: blocks mouse Fam108B hydrolase in RBBP9 counter-screen; recombinant Fam108B, FP-Rh probe fluorescence polarization; inhibition, % at 9.51 µM; 0.33% of 300,000 active;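 active = inhibition above the screen mean inhibition plus 3 SD, computed separately per campaign, cut at about 18% in these data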;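 also: inhibitors lower polarization as less probe binds the enzyme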
TCR-CD3 inh: human TCR-CD3 binding inhibition. TAMRA-labeled TCR probe fluorescence, biochemical. inhibition, % at 9.4 µM. 0.37% of 360,000 active. AID 651800; in the data active = inhibition above about 19%;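 also: recombinant mutant TCR 2C K166C tagged with TAMRA read by polarization; 0% = receptor in buffer alone and 100% = receptor with positive control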
SIAE inh: blocks human sialic acid acetylesterase. Q9HAT2. SIAE FP-Rh probe binding, fluorescence polarization. inhibition, % at 9.66 µM. 0.69% of 370,000 active;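 active = inhibition above a cutoff: mean of compounds within the control limits plus 3 SD of those, cut at about 17% in these data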;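 also: 0% = plate median of compound wells and 100% = probe without SIAE protein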
SIAE confirm: human SIAE inhibition, confirmation | shares compounds with SIAE inh | SIAE FP-Rh activity-based probe, fluorescence polarization | inhibition, % at 9.66 µM | 13% of 2,300 active;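 active = mean inhibition of the replicates above the hit cutoff set in the primary screen, cut at about 17% in these data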;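 also: 0% = SIAE with DMSO and probe and 100% = probe without SIAE; inhibitors lower polarization as more probe stays unbound to SIAE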
* marks the source's active call; other numbers are inactive results; nt = no result shown.

SMILES	PAD4 FP inh	PRMT1 FP inh	PME-1 primary	Fam108B inh	TCR-CD3 inh	SIAE inh	SIAE confirm
NNC(=O)c1sc2nc(N3CCOCC3)c3c(c2c1N)CCCC3	5	-2	21	6	8	18*	2
CCC[C@@H](/C=C/C(=O)OC(C)(C)C)Sc1ccc(OC)cc1	nt	3	nt	nt	nt	-2	nt
S=C(Nc1ccc2nsnc2c1)NC1CCCCC1	-5	1	-3	3	-1	19*	2
CCCC1CCC2(CC1)CCC2OC(=S)Nc1ccc(N(C)C)cc1 (centres undefined)	nt	1	nt	nt	nt	-1	nt
CCN(CC)c1c2c(nc3ncnn13)CCCC2	nt	-3	nt	nt	nt	0	nt
O=C(COc1ccc(Cl)cc1Cl)N1CCCCCC1	-3	-2	-4	-4	5	18*	-3
CCc1c2c3n4c1CCC[C@@H]4C[C@@H]3O[Si](C(C)C)(C(C)C)OC(C)C2=O (some centres undefined)	nt	-3	nt	nt	nt	9	nt
COCCNC[C@@]12CO[C@H](c3ccc(Cl)cc3)N1[C@@H](c1ccc(Cl)cc1)SC2	nt	3	nt	nt	nt	11	nt
Cc1cccc(C(=O)NCC(=O)NCC(c2ccco2)N2CCCCC2)c1 (centres undefined)	-3	-3	-2	2	-2	18*	1
O=C1/C(=C\c2ccc(O)c(O)c2)C(c2ccccc2)=NN1c1ccccc1	nt	9	nt	nt	4	28*	11
COC/C=C/C1=CC2=CC(=O)C(C)(OC(=O)c3cnc4ccccc4n3)C(=O)C2=CN1c1ccccc1 (centres undefined)	-1	10	8	1	9	16	nt
COc1cc(CNc2ccc3[nH]c(=O)[nH]c3c2)ccc1OCc1ccc(F)cc1	-2	12	-4	6	-3	22*	-1
O=C(O)CSCC(=O)N1CCN(S(=O)(=O)c2ccccc2)CC1	1	-3	4	-1	-4	21*	-1
CCc1ccccc1NC(=O)C1CCC(=O)N(c2ccc(OC)cc2)C1c1ccc(OC)cc1 (centres undefined)	nt	-13	nt	nt	nt	-1	nt
CCOC(=O)C1=C(C)OC(N)=C(C#N)C1c1cc(C)sc1C (centres undefined)	-2	6	-1	-2	-5	5	nt
Oc1ccc(NC(=S)N=Nc2c(O)[nH]c3ccccc23)cc1	2	-3	15	8	3	19*	-6
N#CCC[C@@H]1CC[C@]2(CCCN(C(=O)c3ccc4ccccc4n3)C2)O1	nt	-3	nt	nt	nt	0	nt
CCc1ccc(-n2cc(-c3ccc([N+](=O)[O-])cc3)[nH]c2=S)cc1	-1	4	9	0	1	-1	nt
COc1ccc(/C=N/Nc2nc(N)cc(Cl)n2)cc1OC	-2	0	3	2	-4	-3	nt
Cc1ccc(C2CC(c3ccco3)n3ncnc3N2)cc1 (centres undefined)	-1	4	0	2	5	6	nt
O=C(NNc1nc2c(F)cccc2s1)c1cc(=O)c2ccccc2o1	-5	10	55*	4	8	18*	-4
COc1ccc(C(Nc2cc(C)ccn2)c2ccc3ccc(C)nc3c2O)cc1 (centres undefined)	0	9	0	1	-4	1	nt
CCOC(=O)Cc1csc(NS(=O)(=O)c2ccc(Br)cc2)n1	1	0	-5	1	9	0	nt
C=CC(=O)Nc1cccc(Oc2nc(Nc3ccc(N4CCN(C)CC4)cc3OC)ncc2Cl)c1	nt	-1	nt	nt	0	20*	16
O=C1/C(=C\c2ccccn2)SC(=S)N1Nc1ncc(C(F)(F)F)cc1Cl	-5	nt	4	-5	nt	nt	nt
SMILES	PAD4 FP inh	PRMT1 FP inh	PME-1 primary	Fam108B inh	TCR-CD3 inh	SIAE inh	SIAE confirm
COc1ccc(-n2c(C)c3c(OC)cccc(=O)c3c2C)cc1	2	14	13	1	-10	-2	nt
CC(C)C[C@@H]1COc2cc(N3CCSCC3)ccc2S(=O)(=O)N1C	nt	0	nt	nt	nt	1	nt
CCn1c2ccccc2c2nnc(SCc3ccccc3)nc21	0	-1	-4	-5	1	-8	nt
CNC(=O)c1ccc(-c2sc3nc(N4CCOCC4)c4c(c3c2N)CCCC4)o1	-2	8	-3	13	1	22*	5
O=C(CCc1c[nH]c2ccccc12)Nc1ccc(Nc2ccncc2)cc1	nt	1	nt	nt	-4	26*	21*
COc1ccc(Cl)cc1Nc1nc(-c2sc(NC(=O)c3ccccc3)nc2C)cs1	-10	nt	16	1	nt	nt	nt
C=CCn1c(C)nnc1SCC(=O)N1c2ccccc2NC(=O)C1(C)C	nt	-2	nt	nt	0	18*	-8
Cc1ccc(C2CCC3(CCC(=O)N3CCOC(=O)Nc3ccc(Br)cc3)CC2)cc1 (centres undefined)	nt	-1	nt	nt	nt	4	nt
Cc1cc2ccccc2n1CCNC(=O)Cc1cccc2ccccc12	3	1	-2	0	68*	22*	-2
CC(C)NC(=O)Cn1c(-c2cncs2)nc2ccccc21	nt	-3	nt	nt	nt	-3	nt
CCc1ccc(CNc2ccc3c(c2)ncn3CC)cc1	3	3	2	0	4	4	nt
Cc1csc(N/N=C/c2ccc(O)c([N+](=O)[O-])c2)n1	5	48*	-1	17	13	17*	-3
O=C(O)CSc1nnc(Nc2ccccc2)n1-c1ccccc1	-2	-3	1	1	-3	18*	3
CC(=NCc1cccc(Cl)c1)c1nc(-c2ccco2)oc1O	6	-1	8	1	-5	21*	1
O=C(O)COc1ccccc1/C=N/NC(=O)c1cc2ccccc2cc1O	1	18	7	6	5	48*	53*
COc1ccc(-n2c(SCC(=O)NCC3CCCO3)nnc2-c2ccncc2)cc1 (centres undefined)	nt	-2	nt	nt	nt	-1	nt
O=C(COC(=O)c1cnccn1)N=c1sccn1Cc1ccccc1Cl	0	1	0	-5	12	20*	-3
COC(=O)[C@]12C[C@H](CC(=O)NCCCN3CCCC3=O)C(=O)N(CCc3ccc(OC)c(OC)c3)C1=C[C@H](C(C)C)O[C@@H]2C1CC1	nt	3	nt	nt	nt	-2	nt
Cc1cc2c(cc1C)NC1=C(N2)OC(c2cccc(O)c2)C1=O (centres undefined)	-3	-3	1	-3	-4	28*	-10
CC(=O)c1ccc(N2Cc3ccccc3/C2=N\C(=O)Nc2ccccc2)cc1	-1	1	1	0	5	26*	2
CCOc1ccc(NC(=O)CCNC(=O)c2ccco2)cc1	-4	1	4	1	8	3	nt
CCOc1ccc(NC(=S)Nc2cccc3ccccc23)cc1	-1	2	5	-6	3	18*	0
CC(=O)Nc1c(NC(C)(C)C)c2ccccc2oc1=O	3	-4	-1	-1	-2	21*	1
